# Laboratory results from PubChem BioAssay (NCI).
# About 83,000 compounds went through this panel and 20% of them were active in at least one assay; those are over-represented in the sample as a whole.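 In brief: 96-well plates, 48 h treatment, single concentration, percent growth endpoint.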 Values without a mark were called inactive. Active and inactive are the calls of the source. The calls were made as follows: active = growth percent below 10; inactive = the rest.
# System: IGROV1 ovarian
# Experiment: NCI-60 one-dose screen, 48 h (100 = growth as untreated, 0 = no growth, -100 = all killed)
# Details: 10 µM unless noted
row,SMILES,growth
1,O=c1[nH]ccc2c(S(=O)(=O)N3CCCNCC3)cccc12,31.2%
2,CCN(CCCOc1ccc2c(Nc3cc(CC(=O)Nc4cccc(F)c4)[nH]n3)ncnc2c1)CCOP(=O)(O)O,62.4%
3,Cn1cc(-c2cnn3c(N)c(Br)c([C@@H]4CCCNC4)nc23)cn1,36.9%
4,C[C@@H](Nc1cc(F)cc(F)c1)c1cc(C(=O)N(C)C)cc2c(=O)cc(N3CCOCC3)oc12,-13.3% (active)
5,COc1ccc2c(CCCc3ccc(Cl)cc3Cl)c3[n+](cc2c1OC)CCc1cc2c(cc1-3)OCO2,-8.37% (active)
6,Cn1c(=O)c(F)c(Nc2ccc(I)cc2F)c2c(=O)n(C[C@@H](O)CO)cnc21,10.5%
7,CC(C)(C)c1cnc(CSc2cnc(NC(=O)C3CCNCC3)s2)o1,9.86% (active)
8,NC1(C(=O)N[C@@H](CCO)c2ccc(Cl)cc2)CCN(c2ncnc3[nH]ccc23)CC1,3.26% (active)
9,COC(=O)c1ccc2c(C(=Nc3ccc(N(C)C(=O)CN4CCN(C)CC4)cc3)c3ccccc3)c(O)[nH]c2c1,33.6%
10,CS(=O)(=O)CCNCc1ccc(-c2ccc3ncnc(Nc4ccc(OCc5cccc(F)c5)c(Cl)c4)c3c2)o1,9.76% (active)
11,C1=C\COCc2cc(ccc2OCCN2CCCC2)Nc2nccc(n2)-c2cccc(c2)COC/1,-18.7% (active)
12,O=C(Nc1cn[nH]c1-c1nc2ccc(CN3CCOCC3)cc2[nH]1)NC1CC1,9.49% (active)
13,Cc1cc2c(-c3nc4ccccn4c3N)c(O)c(O)cc2c(O)c1-c1c(C)cc2c(-c3nc4ccccn4c3N)c(O)c(O)cc2c1O,28.9%
14,Cc1csc(-c2nnc(Nc3ccc(Oc4ncccc4-c4ccnc(N)n4)cc3)c3ccccc23)c1,24.5%
15,CC(C)CC(=O)Nc1n[nH]c2c1CN(C(=O)C1CCN(C)CC1)C2(C)C,15.4%
16,Cc1ccccc1N1C(c2ccccc2)=NNC12C=CC(=O)C=C2Cl (stereo unspecified),100%
17,C=CCn1c(=O)c2cnc(Nc3ccc(N4CCN(C)CC4)cc3)nc2n1-c1cccc(C(C)(C)O)n1,3.06% (active)

# System: OVCAR-3 ovarian
# Experiment: as above
# Details: 10 µM unless noted
row,SMILES,growth
1,Cc1cc(C)n(CC(=O)Nc2ccc(-c3nc4ccccc4s3)cc2)n1,101%
2,CNS(=O)(=O)Nc1nccc(Cc2c(C)c3ccc(Oc4ncccn4)cc3oc2=O)c1F,76.2%
3,C[C@@H](Oc1cc(-n2cnc3ccc(CN4CCN(C)CC4)cc32)sc1C(N)=O)c1ccccc1C(F)(F)F,38%
4,COc1ccc(Cl)c(Nc2nc3ccccc3nc2NS(=O)(=O)c2cccc(NC(=O)C(C)(C)N)c2)c1,36.9%
5,COc1ccc(-c2ccc3c(N4CCOC[C@@H]4C)nc(N4CCOC[C@@H]4C)nc3n2)cc1CO,13%
6,O=C(Nc1cccc(Cl)c1)Nc1ncc(CCNc2ncnc3ccsc23)s1,38.3%
7,C#Cc1cccc(Nc2ncnc3cc(OCCOC)c(OCCOC)cc23)c1,64.2%
8,O=C(Nc1ccc(Nc2ncnc3sc4c(c23)CCOC4)cc1)Nc1ccc(Cl)c(C(F)(F)F)c1,87.2%
9,CCCCN1C(=O)c2cccc3c(-c4ccc5c(c4)ncn5C4CCCCC4)ccc(c23)C1=O,101%
10,COc1cc(Nc2c(C#N)cnc3cc(OCCCN4CCN(C)CC4)c(OC)cc23)c(Cl)cc1Cl,77.9%
11,COc1ncc(-c2ccc3nccc(-c4ccnnc4)c3c2)cc1NS(=O)(=O)c1ccc(F)cc1F,-58% (active)
12,C/C(=C(/c1ccc(Cl)cc1)c1ccc(OCCN2CCCC2)cc1)c1ccccc1,91.8%
13,COc1cc(OC)c(/C=C/S(=O)(=O)Cc2ccc(OC)c(NCC(=O)O)c2)c(OC)c1,35.9%
14,Nc1ncnc2c1ccn2-c1cccc(NC(=O)c2ccc(N3CCOCC3)c(C(F)(F)F)c2)c1,43.2%
15,C/C=C/C=N/NC(=S)Nc1ccccc1,117%
16,C=CC(=O)Nc1cc(Nc2nccc(-c3cn(C)c4ccccc34)n2)c(OC)cc1N(C)CCN(C)C,-55.3% (active)
17,C[C@@H](NC(=O)c1ncnc(N)c1Cl)c1ncc(C(=O)Nc2cc(C(F)(F)F)c(Cl)cn2)s1,95%
18,COc1cc2c(Oc3ccc4[nH]c(C)cc4c3F)ncnc2cc1OCCCN1CCCC1,87.4%
19,NC[C@@](O)(c1ccc(Cl)cc1)c1ccc(-c2cn[nH]c2)cc1,52.4%
